# Experimental data from the supplement of paper PMC8728848.
# Only a selection was taken, and the strongest signals are over-represented in it overall.
# What was measured:
# Assay in all cases: glycan array binding signal (z-score within array); higher = stronger binding
# Settings in all cases: glycan notation: IUPAC condensed, linker removed
# [1] = target: Fuc(a1-2)Gal(b1-4)GlcNAc(b1-3)[Fuc(a1-2)Gal(b1-4)GlcNAc(b1-6)]GalNAc
# Procedure, shortened: (§1)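 Negative Z-scores can be read as non-binding. The Z-score is calculated within each array and then averaged across arrays of one protein sequence at different concentrations or buffers and across linkers. Arrays, 3228 in all, were curated from the Consortium for Functional Glycomics database and kept only where the protein sequence was available.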
# [2] = target: Fuc(a1-2)[Gal(a1-3)]Gal(b1-3)GalNAc
# Procedure, shortened: as §1
# [3] = target: Fuc(a1-2)[Gal(a1-3)]Gal(b1-3)GlcNAc(b1-3)GalNAc
# Procedure, shortened: as §1
# [4] = target: Fuc(a1-2)[GalNAc(a1-3)]Gal
# Procedure, shortened: as §1
# [5] = target: Fuc(a1-2)[GalNAc(a1-3)]Gal(b1-3)GlcNAc(b1-3)GalNAc
# Procedure, shortened: as §1
# [6] = target: Fuc(a1-3)[Gal(b1-4)]GlcNAc(b1-2)Man(a1-3)[Fuc(a1-3)[Gal(b1-4)]GlcNAc(b1-2)Man(a1-6)]Man(b1-4)GlcNAc(b1-4)GlcNAc
# Procedure, shortened: as §1
# [7] = target: Fuc(a1-3)[Gal(b1-4)]GlcNAc(b1-3)Gal(b1-3)[Fuc(a1-4)]GlcNAc
# Procedure, shortened: as §1
# Gal(a1-3)GalNAc = target: Gal(a1-3)GalNAc
# Procedure, shortened: as §1
# [8] = target: Gal(b1-3)GalNAc(a1-3)[Fuc(a1-2)]Gal(b1-4)GlcNAc
# Procedure, shortened: as §1
# [9] = target: Gal(b1-4)GlcNAc(b1-2)Man(a1-3)[Man(a1-6)]Man(b1-4)GlcNAc(b1-4)GlcNAc
# Procedure, shortened: as §1
# [10] = target: Gal(b1-4)GlcNAc(b1-3)[Gal(b1-4)GlcNAc(b1-6)]GalNAc
# Procedure, shortened: as §1
# Gal3S(b1-3)GalNAc = target: Gal3S(b1-3)GalNAc
# Procedure, shortened: as §1
# [11] = target: Gal3S(b1-3)[Fuc(a1-4)]GlcNAc
# Procedure, shortened: as §1
# Gal6S(b1-3)GlcNAc6S = target: Gal6S(b1-3)GlcNAc6S
# Procedure, shortened: as §1
# Glc(b1-4)Glc = target: Glc(b1-4)Glc
# Procedure, shortened: as §1
# [12] = target: GlcNAc(a1-4)Gal(b1-4)GlcNAc
# Procedure, shortened: as §1
# [13] = target: GlcNAc(a1-4)Gal(b1-4)GlcNAc(b1-3)Gal(b1-4)GlcNAc(b1-3)Gal(b1-4)GlcNAc
# Procedure, shortened: as §1
# [14] = target: GlcNAc(b1-2)Gal(b1-3)GalNAc
# Procedure, shortened: as §1
# [15] = target: GlcNAc(b1-2)Man(a1-3)[GlcNAc(b1-2)Man(a1-6)]Man(b1-4)GlcNAc(b1-4)GlcNAc
# Procedure, shortened: as §1
# [16] = target: GlcNAc(b1-2)Man(a1-3)[GlcNAc(b1-4)][GlcNAc(b1-2)Man(a1-6)]Man(b1-4)GlcNAc(b1-4)GlcNAc
# Procedure, shortened: as §1
# [17] = target: GlcNAc(b1-2)[GlcNAc(b1-4)]Man(a1-3)[GlcNAc(b1-4)][GlcNAc(b1-2)Man(a1-6)]Man(b1-4)GlcNAc(b1-4)GlcNAc
# Procedure, shortened: as §1
# [18] = target: GlcNAc(b1-2)[GlcNAc(b1-6)]Man(a1-6)[GlcNAc(b1-2)Man(a1-3)][GlcNAc(b1-4)]Man(b1-4)GlcNAc(b1-4)GlcNAc
# Procedure, shortened: as §1
# GlcNAc(b1-3)Gal = target: GlcNAc(b1-3)Gal
# Procedure, shortened: as §1
# [19] = target: GlcNAc(b1-3)Gal(b1-3)GalNAc
# Procedure, shortened: as §1
# [20] = target: GlcNAc(b1-3)[GlcNAc(b1-4)][GlcNAc(b1-6)]GlcNAc
# Procedure, shortened: as §1
# [21] = target: GlcNAc(b1-3)[GlcNAc(b1-6)]GalNAc
# Procedure, shortened: as §1
# [22] = target: GlcNAc(b1-4)Gal(b1-4)GlcNAc
# Procedure, shortened: as §1
# Kdn(a2-3)Gal(b1-4)Glc = target: Kdn(a2-3)Gal(b1-4)Glc
# Procedure, shortened: as §1
# [23] = target: Neu5Ac(a2-3)Gal(b1-3)GalNAc6S
# Procedure, shortened: as §1
# [24] = target: Neu5Ac(a2-3)Gal(b1-4)GlcNAc(b1-2)Man(a1-3)[Neu5Ac(a2-6)Gal(b1-4)GlcNAc(b1-2)Man(a1-6)]Man(b1-4)GlcNAc(b1-4)GlcNAc
# Procedure, shortened: as §1
# [25] = target: Neu5Ac(a2-3)Gal(b1-4)[Fuc(a1-3)]GlcNAc
# Procedure, shortened: as §1
# [26] = target: Neu5Ac(a2-3)GalNAc(b1-4)GlcNAc
# Procedure, shortened: as §1
# [27] = target: Neu5Ac(a2-6)Gal(b1-4)GlcNAc(b1-3)Gal(b1-4)GlcNAc(b1-3)Gal(b1-4)GlcNAc
# Procedure, shortened: as §1
# [28] = target: Neu5Ac(a2-6)GlcNAc(b1-4)GlcNAc
# Procedure, shortened: as §1
# [29] = target: Neu5Ac(a2-8)Neu5Ac(a2-3)Gal(b1-4)Glc
# Procedure, shortened: as §1
# [30] = target: Neu5Ac(a2-8)Neu5Ac(a2-3)[GalNAc(b1-4)]Gal(b1-4)Glc
# Procedure, shortened: as §1
# Neu5Gc(a2-6)GalNAc = target: Neu5Gc(a2-6)GalNAc
# Procedure, shortened: as §1
# [31] = target: Fuc(a1-2)Gal(b1-4)GlcNAc(b1-3)Gal(b1-4)GlcNAc(b1-3)Gal(b1-4)GlcNAc
# Procedure, shortened: as §1
# [32] = target: Gal(a1-3)[Gal(a1-4)]Gal(b1-4)GlcNAc
# Procedure, shortened: as §1
# [33] = target: Gal(b1-4)GalNAc(a1-3)[Fuc(a1-2)]Gal(b1-4)GlcNAc
# Procedure, shortened: as §1
# Gal3S(b1-4)GlcNAc = target: Gal3S(b1-4)GlcNAc
# Procedure, shortened: as §1
# Gal4S(b1-4)GlcNAc = target: Gal4S(b1-4)GlcNAc
# Procedure, shortened: as §1
# [34] = target: GlcNAc(b1-4)GlcNAc(b1-4)GlcNAc
# Procedure, shortened: as §1
# [35] = target: Man(a1-2)Man(a1-6)[Man(a1-3)]Man(a1-6)[Man(a1-2)Man(a1-2)Man(a1-3)]Man(b1-4)GlcNAc(b1-4)GlcNAc
# Procedure, shortened: as §1
# [36] = target: Neu5Ac(a2-8)Neu5Ac(a2-8)Neu5Ac(a2-3)Gal(b1-4)Glc
# Procedure, shortened: as §1
# Neu5Gc(a2-3)Gal(b1-4)Glc = target: Neu5Gc(a2-3)Gal(b1-4)Glc
# Procedure, shortened: as §1
binder,measurement,setting,value
XCL (Xerocomus chrysenteron) (protein) MSYSITLRVYQTNRDRGYFSIVEKTVWHFANGGTWSEANGAHTLTQGGSGTSGVLRFLSTKGERITVAVGVHNYKRWCDVVTGLKPDETALVINPQYYNNGGRDYVREKQLAEYSVTSAIGTKVEVVYTVAEGNNLEANVIFS,glycan array binding signal (z-score),[1],-0.27
same,glycan array binding signal (z-score),[2],-0.324
same,glycan array binding signal (z-score),[3],-0.303
same,glycan array binding signal (z-score),[4],-0.237
same,glycan array binding signal (z-score),[5],-0.249
same,glycan array binding signal (z-score),[6],-0.324
same,glycan array binding signal (z-score),[7],-0.31
same,glycan array binding signal (z-score),Gal(a1-3)GalNAc,-0.207
same,glycan array binding signal (z-score),[8],3.43
same,glycan array binding signal (z-score),[9],-0.272
same,glycan array binding signal (z-score),[10],-0.282
same,glycan array binding signal (z-score),Gal3S(b1-3)GalNAc,3.44
same,glycan array binding signal (z-score),[11],-0.322
same,glycan array binding signal (z-score),Gal6S(b1-3)GlcNAc6S,-0.321
same,glycan array binding signal (z-score),Glc(b1-4)Glc,-0.304
same,glycan array binding signal (z-score),[12],2.15
same,glycan array binding signal (z-score),[13],5.84
same,glycan array binding signal (z-score),[14],-0.139
same,glycan array binding signal (z-score),[15],4.71
same,glycan array binding signal (z-score),[16],5.38
same,glycan array binding signal (z-score),[17],4.92
same,glycan array binding signal (z-score),[18],3.42
same,glycan array binding signal (z-score),GlcNAc(b1-3)Gal,0.225
same,glycan array binding signal (z-score),[19],3.71
same,glycan array binding signal (z-score),[20],0.592
same,glycan array binding signal (z-score),[21],0.896
same,glycan array binding signal (z-score),[22],-0.303
same,glycan array binding signal (z-score),Kdn(a2-3)Gal(b1-4)Glc,-0.294
same,glycan array binding signal (z-score),[23],3.87
same,glycan array binding signal (z-score),[24],-0.32
same,glycan array binding signal (z-score),[25],-0.3
same,glycan array binding signal (z-score),[26],-0.279
same,glycan array binding signal (z-score),[27],-0.311
same,glycan array binding signal (z-score),[28],-0.322
same,glycan array binding signal (z-score),[29],-0.311
same,glycan array binding signal (z-score),[30],-0.316
same,glycan array binding signal (z-score),Neu5Gc(a2-6)GalNAc,0.059
"RegIIIgamma (Mus musculus), O09049 (protein) MLPRITITIMSWMLLSCLMLLSQVQGEVAKKDAPSSRSSCPKGSRAYGSYCYALFSVSKNWYDADMACQKRPSGHLVSVLSGAEASFLSSMIKSSGNSGQYVWIGLHDPTLGYEPNRGGWEWSNADVMNYINWETNPSSSSGNHCGTLSRASGFLKWRENYCNLELPYVCKFKA",glycan array binding signal (z-score),[31],0.632
same,glycan array binding signal (z-score),[4],-0.258
same,glycan array binding signal (z-score),[32],0.491
same,glycan array binding signal (z-score),[33],-0.228
same,glycan array binding signal (z-score),Gal3S(b1-3)GalNAc,-0.134
same,glycan array binding signal (z-score),Gal3S(b1-4)GlcNAc,-0.128
same,glycan array binding signal (z-score),Gal4S(b1-4)GlcNAc,1.17
same,glycan array binding signal (z-score),[34],-0.185
same,glycan array binding signal (z-score),[35],-0.06
same,glycan array binding signal (z-score),[30],-0.133
same,glycan array binding signal (z-score),[36],-0.163
same,glycan array binding signal (z-score),Neu5Gc(a2-3)Gal(b1-4)Glc,-0.148
